Results published in PubChem BioAssay (NCI).
About 83,000 compounds went through this panel and 20% of them were active in at least one assay; those are over-represented in the sample as a whole.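 Single-dose data. Exposure time 48 hours. Values below 10 considered active.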 Activity calls are given as the source filed them.

System: MCF7 breast
Test: NCI-60 one-dose screen, 48 h (100 = growth as untreated, 0 = no growth, -100 = all killed)
Details: 10 µM unless noted

Row | SMILES | growth
1 | O=C(CN1CCN(c2cc(=O)n(-c3ccccc3)c3ccccc23)CC1)Nc1nc(-c2ccccc2)cs1 | 27.6% (inactive)
2 | Cc1ccc(NC(=O)c2ccc(CN3CCOCC3)c(C(F)(F)F)c2)cc1Oc1ccc(-c2[nH]nc3ncnc(N)c23)cc1 | 55.8% (inactive)
3 | Cc1ccc(NC(=O)CNc2cc(C(N)=O)cc(F)c2C)c(Cl)c1 | 87.2% (inactive)
4 | COc1cc(C2N=C(NNc3ccccc3)NC(C)=C2C(C)=O)ccc1O (centres undefined) | 88.7% (inactive)
5 | CNc1ncc2cc(-c3ccc(-c4ncccc4F)cc3Cl)c(=O)n(CC3OCC(N)CO3)c2n1 (centres undefined) | 101% (inactive)
6 | Nc1cc(-c2c[nH]c3ccc(Br)cc23)nc2cc(-c3c[nH]c4ccc(Br)cc34)nn12 | 8.21% (active)
7 | Cc1cc2ncc(-c3cc4ccccc4c(N4CCN(C)CC4)n3)nc2cc1C | -65% (active)
8 | O=C(NCCn1ccnc1)c1ccc(-c2nc3ccc4[nH]ncc4c3c3c2CCCC3)cc1 | 20.5% (inactive)
9 | N#C/C(=C\c1ccc(-c2ccc(Cl)cc2Cl)o1)c1ccc(F)cc1 | 66.9% (inactive)
10 | COc1cc(Nc2c(C#N)cnn3cc(-c4cnn(CC(C)(C)O)c4)cc23)ccc1Cl | 48% (inactive)
11 | C=C(C=O)[C@@H]1CC[C@]2(CO)CC[C@]3(C)[C@H](CC[C@@H]4[C@@]5(C)CCCNC(C)(C)[C@@H]5CC[C@]43C)[C@@H]12 | 12.7% (inactive)
12 | CC/C(=C/c1cc(OC)ccc1O)c1ccc2cc(OC)ccc2[o+]1 | 16.6% (inactive)
13 | COc1c(N2CC3CCCNC3C2)c(F)cc2c(=O)c(C(=O)N/N=C/c3ccc4c(c3)OCO4)cn(C3CC3)c12 (centres undefined) | 14.6% (inactive)
14 | COc1cccc2cc(-c3cc4ccccc4[nH]3)/c(=N\NC(=O)c3ccc(Cl)cc3)oc12 | 8.32% (active)
15 | C=CC(=O)N1CCC=C(c2cc3c(N[C@H](C)c4ccccc4)ncnc3[nH]2)C1 | 49.5% (inactive)
16 | O=C(CSc1nc2ccccc2c(=O)n1-c1ccccc1)Nc1cccc(C(=O)/C=C/c2ccccc2)c1 | 19% (inactive)
17 | c1cn2c(ccc3nc(-c4cn[nH]c4)c4c(c32)CCCC4)n1 | 60.9% (inactive)

Row | SMILES | growth
18 | O=S(=O)(NCCCNc1nccc(-n2cnc3ccccc32)n1)c1ccc(C(F)(F)F)cc1 | 83.4% (inactive)
19 | COc1ccc(-c2cc(-c3ccc(Cl)cc3)c(C#N)c(=O)n2Cc2ccc(C(=O)O)cc2)cc1 | 33.3% (inactive)
20 | COc1cc2c(cc1OC)C(Sc1ccc(C)cc1)c1c(nc(N)c(C#N)c1N)O2 (centres undefined) | -66.9% (active)
21 | CCc1nn2c(C)cc(C)nc2c1Cc1ccc(/C=C/CN2CCN(CCOCCOCCN3CCN(C/C=C/c4ccc(Cc5c(CC)nn6c(C)cc(C)nc56)cc4)CC3)CC2)cc1 | -85.8% (active)
22 | Cc1noc(C)c1CSc1nc2ccccc2n1-c1ccccc1 | 94.9% (inactive)
23 | COc1cccc2c1CN(C(=O)c1ccc(O)c(C(=O)N3Cc4ccc(OCCC[P+](c5ccccc5)(c5ccccc5)c5ccccc5)cc4C3)c1)C2 | 17.9% (inactive)
24 | COc1ccc2c(c1)Oc1nc(N)c(C#N)c(N)c1C2Sc1ccc(C)cc1 (centres undefined) | -77.7% (active)
25 | Nc1nc(-c2cccc([N+](=O)[O-])c2)c(N=Nc2cccc([N+](=O)[O-])c2)s1 | 13.1% (inactive)
26 | Fc1ccc(-c2cc3nc(C(Cl)Cl)nc(-c4ccco4)n3n2)cc1 | -8.71% (active)
27 | CCN1CCN(Cc2ccc(C(=O)Nc3ccc(C)c(Oc4ccc(-c5[nH]nc6ncnc(N)c56)cc4)c3)cc2C(F)(F)F)CC1 | 70.6% (inactive)
28 | Cc1ccc(-n2cc(/C=C/C(=O)c3ccc(O)cc3)c(-c3ccc(S(C)(=O)=O)cc3)n2)cc1 | 24.8% (inactive)
29 | CCCn1cnc2c(c1=N)C(c1ccc(OC)cc1)c1sc3c(CC)cccc3c1O2 (centres undefined) | 18.4% (inactive)
30 | Cc1ccc(NC(=O)c2ccc(CN3CCN(C)CC3)cc2)cc1Oc1ccc(-c2[nH]nc3ncnc(N)c23)cc1 | 35.7% (inactive)
31 | CC(=O)c1nnn(-c2c(C(=O)n3nc(C)cc3C)sc(=S)n2-c2ccccc2)c1C | 89.2% (inactive)
32 | O=S(=O)(NCCNc1nccc(-n2cnc3ccccc32)n1)c1ccc(C(F)(F)F)cc1 | 34.9% (inactive)
33 | NC(N)=Nc1ccc(Oc2cccc(Nc3cccc(C(F)(F)F)c3)c2)cn1 | -69.1% (active)
34 | Nc1nc(-c2cccc([N+](=O)[O-])c2)c(N=Nc2ccc(Br)cc2)s1 | 7.63% (active)
